Laboratory results published in PMC7826789 (International Journal of Molecular Sciences, 2021).

What follows are molecules tested on MAP4K2. Details: Compound Concentration (nM):1000.
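Also: KINOMEscan scanMAX binding as percent activity remaining versus control; lower means stronger binding.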

| SMILES | Percent Control [%] |
| --- | --- |
| Cl.O=S1CCN(Cc2ccc(-c3ccc4ncnc(Nc5ccc(OCc6ccccc6)c(F)c5)c4c3)o2)CC1 [GW576924A] | 100 |
| COc1ccc2[nH]c3c4[nH]c5ccc(OC)cc5c4c4c(c3c2c1)C(=O)NC4=O [GW296115X] | 75 |
| COc1cc2ncnc(Nc3ccc4c(cnn4Cc4ccccc4)c3)c2cc1OC.Cl [GW282449A] | 93 |
| COc1cc(C=NNc2ncnc3c2cnn3-c2ccccc2)ccc1O [GW513184X] | 89 |
| COc1ccccc1-c1cc(/C=C2\C(=O)Nc3ncc(Br)cc32)cc(Br)c1O [GW442130X] | 89 |
| CN1CCN(C(=O)c2ccc(NC(=O)Nc3ccc(N(C)c4ccnc(Nc5ccc(CS(C)(=O)=O)cc5)n4)cc3)cc2)CC1.Cl [GW830263A] | 43 |
| O=C1Nc2ccc(C(=O)c3ccco3)cc2C1=Cc1cc(Cl)c(O)c(Cl)c1 [GW406108X] | 90 |
| COc1cc(/C=N/Nc2ncnc3[nH]ncc23)ccc1O [GW578748X] | 43 |
| Cc1cc(O)cc(C)c1/C=C/c1cncc(C(N)=O)c1 [GW435821X] | 56 |
| CCS(=O)(=O)c1ccc(OC)c(Nc2ncc(-c3cccc(F)c3)o2)c1 [GW621970X] | 91 |
| Cl.O=C(Nc1ccc(Oc2ccc3[nH]c(NC(=O)c4ccco4)nc3c2)cc1)Nc1cc(C(F)(F)F)ccc1F [GW683134A] | 85 |
| Nc1ncnc2occ(-c3ccc(NC(=O)Nc4cc(C(F)(F)F)ccc4F)cc3)c12 [GW770249X] | 27 |
| O=C(Nc1n[nH]c2nc(-c3ccc(O)cc3)c(Br)cc12)C1CC1 [SB-725317] | 38 |
| CC1=C(C(=O)Nc2ccc3[nH]ncc3c2)C(c2ccc(Cl)c(Cl)c2)CC(=O)N1 (stereo not shown) [GSK299115A] | 79 |
| NS(=O)(=O)c1ccc(N/N=C2\C(=O)Nc3ccc(Cl)cc32)cc1 [GW280670X] | 90 |
| CC1=C(C(=O)Nc2ccc3[nH]ncc3c2)C(c2ccc3ccccc3c2)CC(=O)N1 (stereo not shown) [GSK270822A] | 100 |
| COc1cccc(-c2c[nH]c3c(N/N=C/c4ccncc4)ncnc23)c1 [GW814408X] | 78 |
| NS(=O)(=O)c1ccc(N/N=C2\C(=O)Nc3ccc(C(=O)NCCc4c[nH]cn4)cc32)cc1 [GW300660X] | 71 |
| CN(C)CCNC(=O)Nc1ccc(N(C)c2ccnc(Nc3ccc(CS(C)(=O)=O)cc3)n2)cc1.Cl [GW830900A] | 80 |
| COc1ccc2cc(-c3c(-c4ccncc4)nc(-c4ccc(S(C)(=O)=O)cc4C)n3C)ccc2c1 [SB-633825] | 93 |

| SMILES | Percent Control [%] |
| --- | --- |
| NS(=O)(=O)c1ccc(N/N=C2\C(=O)Nc3ccc(-c4cnco4)cc32)cc1 [GW276655] | 80 |
| CN(C)c1cc2c(Nc3ccc4c(cnn4Cc4ccccc4)c3)ncnc2cn1 [GW282974X] | 92 |
| COc1ccc2c(-c3ccnc(Nc4cccc(OC(F)(F)F)c4)n3)cnn2n1 [GW810372X] | 94 |
| Cl.O=C(O[C@H]1CN[C@H](C#Cc2cc3ncnc(Nc4ccc5c(cnn5Cc5ccccc5)c4)c3s2)C1)N1CCOCC1 [GSK200398A] | 98 |
| CCS(=O)(=O)c1ccc(OC)c(Nc2ncc(-c3cccc(OC)c3)o2)c1 [GW580509X] | 89 |
| CCc1ccc(Oc2nccc(-c3c(-c4ccc(F)cc4)ncn3C3CCNCC3)n2)cc1 [SB-242719] | 40 |
| NS(=O)(=O)c1ccc(N/N=C2\C(=O)Nc3ccc(C(=O)NCc4ccncc4)cc32)cc1 [GW300657X] | 84 |
| COc1ccc(COc2ccc(Cc3cnc(N)nc3N)cc2OC)cc1 [GW632580X] | 97 |
| NS(=O)(=O)c1ccc(Nc2ncc(-c3ccccc3)o2)cc1 [GW572399X] | 82 |
| COC(=O)Nc1nc2ccc(Oc3ccc(NC(=O)Nc4cc(C(F)(F)F)ccc4F)cc3)cc2s1.Cl [GW693917A] | 78 |
| COc1cc(C)c(N(C)C(=O)CN(C)C)cc1Nc1nc(Nc2cccc(F)c2C(N)=O)c2cc[nH]c2n1 [GSK2219385] | 100 |
| COc1cc(N2CCN(C(C)C)CC2)ccc1Nc1nc(Nc2ccc(F)cc2C(=O)NC[C@@H](O)CO)c2cc[nH]c2n1 [GSK1392956A] | 91 |
| CC(C)COC(=O)c1ccc2c(c1)/C(=C/Nc1ccc(S(N)(=O)=O)cc1)C(=O)N2 [GW416981X] | 76 |
| Cl.c1ccc(Cc2nc3ccc(Nc4ncnc5ccccc45)cc3[nH]2)cc1 [GR269666A] | 92 |
| CCn1c(-c2nonc2N)nc2c(C#CC(C)(C)O)nc(OCCNC)cc21.Cl [GSK949675] | 84 |
| COc1cc2ncn(-c3cc(O[C@H](C)c4ccccc4Cl)c(C(N)=O)s3)c2cc1OC [GSK237701A] | 50 |
| COc1cccc(-n2ncc3c(N/N=C/c4ccncc4)ncnc32)c1 [GW784752X] | 95 |
| C[C@@H](Oc1cc(-n2cnc3ccc(OC4CCN(C)CC4)cc32)sc1C(N)=O)c1ccccc1Cl [GSK579289A] | 24 |
| Cl.O=C(Nc1ccc(Oc2ccc3[nH]c(NC(=O)c4ccccc4)nc3c2)cc1)Nc1cc(C(F)(F)F)ccc1F [GW709042A] | 88 |
| C/C(Nc1ccc(S(N)(=O)=O)cc1)=C1/C(=O)Nc2ccccc21 [GW335962X] | 49 |
